# “And” between values parts separate entries of the source, which are not always exact repeats. Equal entries are not always repeated.
# Test system: HL-1
# Assay: cardiomyocyte survival under oxidative or metabolic stress – cell-based, panel, H9c2 and HL-1, ATP luminescence, set 2, SAR follow-up (AID 651871);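 also: cells exposed to stressor for 2 h before ATP readout; reference of the scale not given here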
# Conditions: H9c2/HL-1 cardiomyocytes, 2-deoxyglucose stress, with 2-deoxyglucose, run 5, at 79 µM (top of the series)
row,Structure (SMILES),activity (protection/inhibition)
1,CCOC(=O)c1cccc(NC(=O)CNC(=O)c2cc(-c3cc(OC)c(OC)c(OC)c3)nc3ccccc23)c1,51.1%
2,COc1ccc2c(c1OC)C(=O)N1c3ccccc3C(=O)N(Cc3cccc(Cl)c3Cl)C21 (stereo not drawn),43.8% and -9.92%
3,COc1ccc2nc(-c3cc(OC)c(OC)c(OC)c3)cc(C(=O)NCC(=O)Nc3ccc(C(C)=O)cc3)c2c1,55.8%
